Screening results (PubChem BioAssay)
Sampled rows, rich in hits. Any-hit rate of the full collection: about 6.2%.
Luc counter – counter-screen: inhibitors of Kinase-Glo firefly luciferase; Q27757; Potency, µM (titrated, usually from 38.3 µM), inactives show at the top dose activity change, negative = inhibition, usual class: inhibitors; Kinase-Glo luciferase, ATP luminescence, 8 min; actives 0.28% (n = 200,000); further: nearly all actives have a fitted effect of over 60% in size
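Kinase-Glo luciferase light output from ATP and luciferin was measured with 10 uM ATP, within the enzyme's linear range. Buffer: 50 mM imidazole pH 7.2, 50 mM KCl, 7 mM MgCl2, 0.01% Tween 20, 0.05% BSA; luminescence read after 8 min at ambient temperature.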
Gal4-VP16 FLuc – counter-screen for ROR gamma inhibitors: Gal4-VP16 reporter; Drosophila S2 Gal4-VP16 UAS-luciferase, luminescence, 20 h; actives 3.5% (n = 310,000); Potency, µM (series often up to 53.6 µM), for inactives: at the highest dose activity, negative = inhibition, actives largely listed as inhibitors;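 further: Gal4-VP16 expression switched on by copper sulfate through the metallothionein promoter; nearly all actives have a fitted effect of over 50% in size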
RORgamma inh – inhibitors of mouse ROR gamma transcriptional activity. P51450. Drosophila S2 Gal4-RORgamma UAS-luciferase reporter, 20 h. Potency, µM (top dose mostly 53.6 µM), inactives show at the highest dose activity change, negative = inhibition, actives largely listed as inhibitors. actives 5.4% (n = 310,000). AID 2551; further: nearly all actives have a fitted effect of over 60% in size
Target sequence (P51450 whole entry, looked up, the tested form may be a part): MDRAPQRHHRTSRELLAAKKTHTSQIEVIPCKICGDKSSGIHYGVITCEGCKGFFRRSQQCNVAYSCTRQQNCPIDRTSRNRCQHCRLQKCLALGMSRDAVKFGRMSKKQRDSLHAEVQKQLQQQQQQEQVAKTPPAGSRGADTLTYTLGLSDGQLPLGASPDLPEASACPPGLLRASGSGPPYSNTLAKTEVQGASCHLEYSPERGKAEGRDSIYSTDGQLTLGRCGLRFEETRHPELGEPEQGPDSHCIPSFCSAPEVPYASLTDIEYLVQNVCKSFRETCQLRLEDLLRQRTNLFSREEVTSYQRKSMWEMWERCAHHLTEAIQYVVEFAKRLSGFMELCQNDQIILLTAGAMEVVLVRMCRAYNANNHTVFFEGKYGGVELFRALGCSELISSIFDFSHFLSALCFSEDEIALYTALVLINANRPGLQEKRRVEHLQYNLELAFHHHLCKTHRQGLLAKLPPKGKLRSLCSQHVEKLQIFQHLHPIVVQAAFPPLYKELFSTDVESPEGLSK
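Using a luciferase readout, inhibitors were identified by reduced reporter activity in Drosophila cells coexpressing a copper-inducible Gal4–ROR gamma fusion and UAS-driven Photinus luciferase, incubated 20 hr after 700 uM copper sulfate.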
Numbers without * were called inactive; [ ] = dose if it differs, or a comment. The call rests on the fitted dose curve; in most records, active means well fitted curve in the direction sought with a large enough effect; inconclusive means small, poorly fitted or top-dose-only effect, or another doubt; inactive means no such curve, though single readings can be large; an effect the other way counts as inactive or inconclusive. On the % scale 0 is the no-effect control and ±100 the full control effect; potency means the concentration at half of the fitted maximal effect.

COc1cc(OC)cc(C(=O)NNC(=O)c2ccccn2)c1 was read as Luc counter -2%, Gal4-VP16 FLuc 5.6µM* and RORgamma inh 4.5µM*.
For COc1ccc([N+](=O)[O-])cc1C1NN=C(c2ccccc2O)S1 (stereo not given) the results were Luc counter 0%, Gal4-VP16 FLuc -12% and RORgamma inh -45%.
COc1ccc(/C=N/n2c(=S)n(C)c3ccccc32)cc1OC was read as Luc counter -1%, Gal4-VP16 FLuc 6% and RORgamma inh -26%.
`CCn1nc(NC(=O)c2ccccn2)c2cc3cc(C)ccc3nc21` gave Luc counter -9%, Gal4-VP16 FLuc 7.1µM* and RORgamma inh 5µM*.
For CCN(CC)C(=O)CCNS(=O)(=O)c1ccc(C)cc1 the results were Luc counter -1%, Gal4-VP16 FLuc 0% and RORgamma inh 19%.
Screening O=C(CCCN1C(=O)c2ccccc2C1=O)N1CCc2ccccc2C1 returned Luc counter 11%, Gal4-VP16 FLuc 2% and RORgamma inh -7%.
Screening CCNC(=S)N1CCN(C(c2ccccc2)c2ccccc2)CC1 returned Luc counter 2%, Gal4-VP16 FLuc -4% and RORgamma inh 45%.
`COc1cc(Cl)ccc1OCc1cc(C(=O)N(C)Cc2cccc3cnccc23)no1` gave Gal4-VP16 FLuc -15% and RORgamma inh 40%.
`O=C(CCc1nnc2ccc(NCc3ccco3)nn12)Nc1ccc(F)cc1` gave Gal4-VP16 FLuc 12% and RORgamma inh inconclusive.
CCOc1ccc(C(C)=O)cc1N1C(=O)C2C3C=CC(C3)C2C1=O (stereo not given) was read as Luc counter -2%, Gal4-VP16 FLuc 5% and RORgamma inh -1%.
Screening CC(C)CC(NC(=O)C(NC(=O)C(Cc1ccc(OCc2ccccc2)cc1)NC(=O)OC(C)(C)C)C(C)C)C(N)=O (stereo not given) returned Luc counter 0%, Gal4-VP16 FLuc 13µM* and RORgamma inh inconclusive.
Cc1cc(OC(=O)c2ccc3ccccc3c2)c([N+](=O)[O-])c(=O)[nH]1 was read as Luc counter 1%, Gal4-VP16 FLuc -4% and RORgamma inh -14%.
N#CC1=C2SCN(c3ccccc3)CN2C(=O)CC1c1c(Cl)cccc1Cl (stereo not given) was read as Luc counter 0%, Gal4-VP16 FLuc inconclusive and RORgamma inh 16µM*.
`O=C(Nc1ccc(OC(F)(F)F)cc1)N1CCN(c2ccnc3cc(Cl)ccc23)CC1` gave Gal4-VP16 FLuc 28µM* and RORgamma inh inconclusive.
For O=C(Cn1ccccc1=O)NCc1ccc(F)cc1 the results were Gal4-VP16 FLuc 5% and RORgamma inh 7%.
Screening CC(C)CCNC(=O)CN(C(=O)CCC(=O)Nc1ccccn1)c1ccc(F)c(Cl)c1 returned Luc counter -2%, Gal4-VP16 FLuc 11% and RORgamma inh -6%.
For Nc1ccn([C@@H]2O[C@H](CO)[C@H](O)C2(F)F)c(=O)n1 the results were Gal4-VP16 FLuc -6% and RORgamma inh -2%.
COc1cc(C(=O)N/N=C/c2cn(Cc3ccccc3)c3ccccc23)ccc1O was read as Gal4-VP16 FLuc inconclusive and RORgamma inh 13µM*.
S=c1[nH]nc(-c2ccccn2)n1/N=C/c1ccc(Cl)c(Cl)c1 was read as Gal4-VP16 FLuc -23% and RORgamma inh 7.1µM*.
Screening CN(c1cccc(NC(=O)CN(c2cccc(Cl)c2)S(=O)(=O)c2ccccc2)c1)S(C)(=O)=O returned Gal4-VP16 FLuc -3% and RORgamma inh inconclusive.
COc1cccc(/C=N/NC(=O)c2[nH]c(C)c(C(=O)N/N=C/c3cccc(OC)c3O)c2C)c1O was read as Luc counter 1%, Gal4-VP16 FLuc inconclusive and RORgamma inh -36%.
`Cn1ncc(Br)c1C(=O)NC1CCCCC1` gave Gal4-VP16 FLuc 6% and RORgamma inh -5%.
Fc1cccc(/C=N/Nc2nccnc2Cl)c1 was read as Gal4-VP16 FLuc 4% and RORgamma inh -3%.
Screening COc1ccc(-c2cc(C(F)(F)F)nc(-n3ccnc3)n2)cc1 returned Luc counter -2%, Gal4-VP16 FLuc -11% and RORgamma inh -22%.
For CC(/C=C/c1ccc(C)o1)=C\C(=O)O the results were Luc counter 5%, Gal4-VP16 FLuc inconclusive and RORgamma inh 20µM*.
For S=C(Nc1ccccc1)N1CCCCC1 the results were Luc counter 1%, Gal4-VP16 FLuc -17% and RORgamma inh 11µM*.
CSc1ccccc1NC(=O)CN(C)C(=O)Cc1c(F)cccc1Cl was read as Gal4-VP16 FLuc -10% and RORgamma inh 1%.
For COC(=O)c1cn(CCC#N)nc1-c1ccc2ccccc2c1 the results were Gal4-VP16 FLuc 8% and RORgamma inh 1%.
COc1cccc(OC)c1OCCNCC1CSc2ccccc2O1 (stereo not given) was read as Luc counter -3%.
Screening NC(=O)c1ccccc1NCC(=O)c1ccc(F)cc1 returned Gal4-VP16 FLuc 8% and RORgamma inh 8%.
`COc1ccc(-c2csc(N3C(=O)C4C5c6ccccc6C(c6ccccc65)[C@@H]4C3=O)n2)cc1` (stereo not given in full) gave Luc counter 1%, Gal4-VP16 FLuc -7% and RORgamma inh -2%.
For CCCC[C@@H]1CCCO[C@@](C(=O)NCc2ccc(S(C)(=O)=O)cc2)(C(F)(F)F)C1 the results were Gal4-VP16 FLuc 1% and RORgamma inh -19%.
`CCCCCC(=O)NC(=S)Nc1ccc(Br)cc1C` gave Luc counter -2%, Gal4-VP16 FLuc inconclusive and RORgamma inh 10µM*.
CCOC(=O)c1ccc(NC(=O)Nc2ncc(Cl)cc2Cl)cc1 was read as Gal4-VP16 FLuc -2% and RORgamma inh 2%.
For CCCCNS(=O)(=O)c1ccc2nc(SCC(=O)Nc3sccc3C#N)[nH]c2c1 the results were Luc counter -1%, Gal4-VP16 FLuc 13µM* and RORgamma inh 4%.
S=C(Nc1ccc2c(c1)OCO2)Nc1ccc2c(c1)OCO2 was read as Luc counter -2%, Gal4-VP16 FLuc inconclusive and RORgamma inh -40%.
COC(=O)C/C=C/C(C)C(OCc1cccc(-c2ccccc2)c1)C1CCCCC1 (stereo not given) was read as Gal4-VP16 FLuc 9%[10 µM] and RORgamma inh 1%[10 µM].
For COc1nc(C)ccc1-c1noc(-c2ccncc2)n1 the results were Luc counter -2%, Gal4-VP16 FLuc 3% and RORgamma inh 14%.
For NCCc1nnc(SCc2c(Cl)cccc2Cl)o1 the results were Gal4-VP16 FLuc -5% and RORgamma inh -2%.
`CSc1ccc(/C=C/c2cc(=O)c3ccccc3[nH]2)cc1` gave Luc counter -3%, Gal4-VP16 FLuc -4% and RORgamma inh inconclusive.
Cc1ccc(S(=O)(=O)N(CC(=O)O)c2ccc(Cl)c(C(F)(F)F)c2)cc1 was read as Luc counter 3%, Gal4-VP16 FLuc 0%[10 µM] and RORgamma inh 7%.
Cc1cc(C)n(-c2ccc(C(=O)C(C#N)c3nc4ccccc4n3C)cc2)n1 (stereo not given) was read as Luc counter -21%, Gal4-VP16 FLuc 8.9µM* and RORgamma inh 3.2µM*.
